Among the data in paper PMC7862700, “An all-to-all approach to the identification of sequence-specific readers for epigenetic DNA modifications on cytosine” are binding signal values, retold here.

Holding throughout (experiment): DAPPL (digital affinity profiling via proximity ligation, sequencing); 10 mM Tris-HCl pH 7.5, 50 mM NaCl, 1 mM DTT, 4% glycerol, room temperature, 30 min; GST-TFs on glutathione beads, 16-mer random dsDNA library, 0.1% formaldehyde crosslink after washing; high values mean tight binding
What all share (conditions): protein: recombinant; tags: N-terminal GST; dsDNA, one strand shown

The target in assay [1] is T1, ELK1 (Homo sapiens, UniProt P19419 1-428).
T1 sequence: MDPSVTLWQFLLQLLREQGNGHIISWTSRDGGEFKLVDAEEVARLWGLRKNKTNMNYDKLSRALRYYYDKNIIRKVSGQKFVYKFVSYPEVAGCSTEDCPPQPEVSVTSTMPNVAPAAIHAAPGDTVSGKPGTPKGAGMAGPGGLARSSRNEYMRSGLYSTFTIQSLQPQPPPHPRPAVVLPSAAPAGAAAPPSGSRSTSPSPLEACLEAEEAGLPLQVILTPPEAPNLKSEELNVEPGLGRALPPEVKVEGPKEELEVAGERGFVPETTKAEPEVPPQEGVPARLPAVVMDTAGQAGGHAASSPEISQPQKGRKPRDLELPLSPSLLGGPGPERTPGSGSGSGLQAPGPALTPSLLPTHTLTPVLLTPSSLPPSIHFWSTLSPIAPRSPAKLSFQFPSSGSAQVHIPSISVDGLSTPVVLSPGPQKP
In outline: (§1)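 GST fusions of human transcription factors were expressed in yeast and captured with glutathione beads. Once given DNA barcodes and pooled alongside a tag-only sample, they were incubated for 30 min at room temperature with 200 nmole of a random double-stranded 16-mer DNA library in Tris/NaCl/DTT/glycerol buffer, then washed, crosslinked (0.1% formaldehyde), proximity-ligated, PCR-amplified and sequenced on an Illumina NextSeq500. The binding signal of each hexamer is its read frequency for a factor divided by its frequency for the tag-only sample.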

Assay [2] concerns the target T2, GABPA (Homo sapiens, UniProt Q06546 1-454).
T2 sequence: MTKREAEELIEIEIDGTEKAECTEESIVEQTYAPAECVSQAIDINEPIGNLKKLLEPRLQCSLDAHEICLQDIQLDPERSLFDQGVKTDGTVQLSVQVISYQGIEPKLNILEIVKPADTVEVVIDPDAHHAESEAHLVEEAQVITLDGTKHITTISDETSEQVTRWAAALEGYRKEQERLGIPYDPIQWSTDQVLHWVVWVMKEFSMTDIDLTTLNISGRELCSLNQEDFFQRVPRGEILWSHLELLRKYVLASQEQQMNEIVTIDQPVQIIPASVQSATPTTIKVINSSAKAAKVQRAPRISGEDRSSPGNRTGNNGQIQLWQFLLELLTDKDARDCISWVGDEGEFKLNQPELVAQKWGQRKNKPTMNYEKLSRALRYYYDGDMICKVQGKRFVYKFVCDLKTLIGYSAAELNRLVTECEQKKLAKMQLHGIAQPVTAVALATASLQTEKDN
In outline: as §1

The target of assay [3] is T3, ERG (Homo sapiens, UniProt P11308 1-479).
T3 sequence: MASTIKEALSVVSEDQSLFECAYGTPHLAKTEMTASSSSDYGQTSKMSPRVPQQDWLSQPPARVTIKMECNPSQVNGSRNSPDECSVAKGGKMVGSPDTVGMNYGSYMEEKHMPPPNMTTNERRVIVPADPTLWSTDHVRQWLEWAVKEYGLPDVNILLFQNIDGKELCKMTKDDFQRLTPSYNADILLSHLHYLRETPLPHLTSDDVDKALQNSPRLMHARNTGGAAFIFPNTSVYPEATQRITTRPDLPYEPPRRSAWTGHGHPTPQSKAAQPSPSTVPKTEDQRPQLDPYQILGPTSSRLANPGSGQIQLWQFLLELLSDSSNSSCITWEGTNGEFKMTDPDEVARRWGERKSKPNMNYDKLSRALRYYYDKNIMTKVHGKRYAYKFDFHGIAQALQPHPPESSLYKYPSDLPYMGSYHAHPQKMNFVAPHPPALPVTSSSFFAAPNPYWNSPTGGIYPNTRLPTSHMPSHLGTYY
In outline: as §1

The target in assay [4] is ELF1 (Homo sapiens, UniProt P32519 1-619). In outline: as §1
For assay [5], the target named is T4, EHF (Homo sapiens, UniProt Q9NZC4 1-300).
T4 sequence: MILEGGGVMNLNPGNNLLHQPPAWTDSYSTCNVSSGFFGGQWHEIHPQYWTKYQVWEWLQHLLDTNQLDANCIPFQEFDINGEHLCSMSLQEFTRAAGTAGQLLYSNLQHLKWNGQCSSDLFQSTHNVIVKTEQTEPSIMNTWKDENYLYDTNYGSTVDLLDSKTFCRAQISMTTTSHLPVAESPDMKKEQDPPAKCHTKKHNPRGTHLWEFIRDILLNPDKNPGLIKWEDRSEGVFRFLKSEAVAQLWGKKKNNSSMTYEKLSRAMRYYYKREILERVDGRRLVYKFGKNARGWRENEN
In outline:
as §1

The target of assay [6] is SPIB (Homo sapiens, UniProt Q01892 1-262). In outline:
as §1

The target in assay [7] is ETV5 (Homo sapiens, UniProt P41161 1-510). In outline: as §1
The target in assay [8] is ELF4 (Homo sapiens, UniProt Q99607 1-663). In outline: as §1
The target in assay [9] is T5, ELK4 (Homo sapiens, UniProt P28324-2 1-405).
T5 sequence: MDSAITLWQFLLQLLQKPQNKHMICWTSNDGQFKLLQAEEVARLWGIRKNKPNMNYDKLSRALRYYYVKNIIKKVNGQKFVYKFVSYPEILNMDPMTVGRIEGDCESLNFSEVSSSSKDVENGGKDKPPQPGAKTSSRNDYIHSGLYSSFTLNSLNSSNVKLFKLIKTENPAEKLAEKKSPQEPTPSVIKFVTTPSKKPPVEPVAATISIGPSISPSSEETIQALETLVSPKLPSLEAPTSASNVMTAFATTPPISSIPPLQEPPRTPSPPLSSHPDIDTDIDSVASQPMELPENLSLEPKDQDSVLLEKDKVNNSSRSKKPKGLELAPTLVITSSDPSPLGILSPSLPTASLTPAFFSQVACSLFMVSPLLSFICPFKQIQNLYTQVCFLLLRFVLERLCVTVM
Summed up: as §1

In assay [10] the target is T6, ELF3 (Homo sapiens, UniProt P78545 1-371).
T6 sequence: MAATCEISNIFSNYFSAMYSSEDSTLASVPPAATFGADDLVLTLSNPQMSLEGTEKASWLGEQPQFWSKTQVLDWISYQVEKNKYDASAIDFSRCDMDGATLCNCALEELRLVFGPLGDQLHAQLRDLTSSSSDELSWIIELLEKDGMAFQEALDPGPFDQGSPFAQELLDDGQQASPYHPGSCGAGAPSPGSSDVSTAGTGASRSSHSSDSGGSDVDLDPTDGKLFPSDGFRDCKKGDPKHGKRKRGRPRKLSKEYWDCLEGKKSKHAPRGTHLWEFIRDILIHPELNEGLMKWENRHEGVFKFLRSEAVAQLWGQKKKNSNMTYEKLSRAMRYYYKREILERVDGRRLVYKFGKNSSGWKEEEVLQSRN
Summed up:
as §1

Assay [11] concerns the target ETV1 (Homo sapiens, UniProt P50549 1-477). Summed up: as §1
For assay [12], the target named is T7, ERF (Homo sapiens, UniProt P50548 1-548).
T7 sequence: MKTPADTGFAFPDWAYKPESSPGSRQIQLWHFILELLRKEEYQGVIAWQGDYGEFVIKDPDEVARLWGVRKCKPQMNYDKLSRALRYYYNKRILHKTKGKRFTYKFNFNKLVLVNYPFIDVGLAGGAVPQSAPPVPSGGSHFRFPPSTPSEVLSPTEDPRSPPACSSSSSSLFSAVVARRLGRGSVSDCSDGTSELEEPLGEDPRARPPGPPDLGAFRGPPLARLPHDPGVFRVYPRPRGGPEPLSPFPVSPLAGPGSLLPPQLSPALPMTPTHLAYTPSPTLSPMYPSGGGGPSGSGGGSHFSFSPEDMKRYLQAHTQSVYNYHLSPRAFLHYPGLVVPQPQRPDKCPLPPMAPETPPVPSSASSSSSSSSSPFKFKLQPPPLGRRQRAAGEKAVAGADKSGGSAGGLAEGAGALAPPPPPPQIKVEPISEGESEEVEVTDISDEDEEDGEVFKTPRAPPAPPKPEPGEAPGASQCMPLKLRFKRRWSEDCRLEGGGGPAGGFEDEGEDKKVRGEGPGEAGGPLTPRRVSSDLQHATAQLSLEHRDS
Summed up: as §1

The target of assay [13] is T8, ETV3L (Homo sapiens, UniProt Q6ZN32 1-361).
T8 sequence: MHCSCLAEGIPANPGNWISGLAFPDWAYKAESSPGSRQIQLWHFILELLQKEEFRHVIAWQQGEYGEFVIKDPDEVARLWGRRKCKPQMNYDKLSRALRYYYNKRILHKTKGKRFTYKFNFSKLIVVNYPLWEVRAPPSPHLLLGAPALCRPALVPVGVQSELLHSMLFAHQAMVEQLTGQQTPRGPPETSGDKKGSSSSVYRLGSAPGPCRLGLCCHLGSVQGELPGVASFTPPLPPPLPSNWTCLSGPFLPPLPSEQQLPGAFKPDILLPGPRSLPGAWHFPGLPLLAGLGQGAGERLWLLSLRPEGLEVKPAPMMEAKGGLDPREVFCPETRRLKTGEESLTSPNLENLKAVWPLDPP
In outline: as §1

Assay [14] concerns the target T9, ETS2 (Homo sapiens, UniProt P15036 1-469).
T9 sequence: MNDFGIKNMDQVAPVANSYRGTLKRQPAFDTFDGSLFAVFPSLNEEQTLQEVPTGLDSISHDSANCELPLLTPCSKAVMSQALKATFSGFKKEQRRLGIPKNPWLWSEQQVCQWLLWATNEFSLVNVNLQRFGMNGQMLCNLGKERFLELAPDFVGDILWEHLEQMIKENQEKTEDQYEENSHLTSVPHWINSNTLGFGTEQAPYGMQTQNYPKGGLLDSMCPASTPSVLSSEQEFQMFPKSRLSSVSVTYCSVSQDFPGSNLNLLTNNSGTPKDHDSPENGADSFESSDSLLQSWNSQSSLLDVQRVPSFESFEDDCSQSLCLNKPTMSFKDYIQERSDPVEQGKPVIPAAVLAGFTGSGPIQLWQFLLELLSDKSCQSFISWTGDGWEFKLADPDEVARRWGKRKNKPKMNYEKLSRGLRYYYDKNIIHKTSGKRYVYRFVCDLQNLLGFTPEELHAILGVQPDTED
In outline: as §1

For assay [15], the target named is T10, ETV7 (Homo sapiens, UniProt Q9Y603 1-341).
T10 sequence: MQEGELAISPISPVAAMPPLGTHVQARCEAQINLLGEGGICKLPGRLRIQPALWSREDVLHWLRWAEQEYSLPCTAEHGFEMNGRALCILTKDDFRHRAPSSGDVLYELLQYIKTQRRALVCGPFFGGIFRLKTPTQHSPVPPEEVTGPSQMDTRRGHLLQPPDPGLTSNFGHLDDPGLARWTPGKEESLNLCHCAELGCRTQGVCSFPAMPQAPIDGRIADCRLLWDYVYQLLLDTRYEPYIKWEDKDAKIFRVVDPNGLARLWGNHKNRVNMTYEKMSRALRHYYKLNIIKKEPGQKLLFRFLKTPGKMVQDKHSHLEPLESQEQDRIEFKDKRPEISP
Summed up:
as §1

Assay [16] addresses T11, ETV3 (Homo sapiens, UniProt P41162-2 1-143).
T11 sequence: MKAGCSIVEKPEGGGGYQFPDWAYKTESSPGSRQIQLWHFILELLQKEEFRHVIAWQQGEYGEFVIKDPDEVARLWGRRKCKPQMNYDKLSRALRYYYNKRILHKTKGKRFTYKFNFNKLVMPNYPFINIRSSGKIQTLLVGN
In outline: as §1

Assay [17] has as its target ETV6 (Homo sapiens, UniProt P41212 1-452). Summed up:
as §1

Chain of ELF1 (P32519 whole entry): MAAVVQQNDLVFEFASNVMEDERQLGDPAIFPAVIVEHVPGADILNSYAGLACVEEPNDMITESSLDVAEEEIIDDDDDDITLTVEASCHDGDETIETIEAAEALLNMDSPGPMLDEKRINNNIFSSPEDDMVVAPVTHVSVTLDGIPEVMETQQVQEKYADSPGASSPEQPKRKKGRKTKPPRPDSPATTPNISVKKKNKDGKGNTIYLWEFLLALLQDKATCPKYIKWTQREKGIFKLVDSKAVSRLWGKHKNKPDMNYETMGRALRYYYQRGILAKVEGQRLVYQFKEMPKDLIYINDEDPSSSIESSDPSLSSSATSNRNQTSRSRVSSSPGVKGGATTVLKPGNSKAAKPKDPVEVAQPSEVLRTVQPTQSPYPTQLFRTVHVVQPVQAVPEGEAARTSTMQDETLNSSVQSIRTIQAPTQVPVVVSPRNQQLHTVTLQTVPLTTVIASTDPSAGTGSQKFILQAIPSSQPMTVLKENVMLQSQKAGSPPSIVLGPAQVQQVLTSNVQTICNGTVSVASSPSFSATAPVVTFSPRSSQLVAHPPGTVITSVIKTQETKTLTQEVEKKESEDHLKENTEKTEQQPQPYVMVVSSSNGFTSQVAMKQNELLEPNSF
Chain of ETV5 (P41161 whole entry): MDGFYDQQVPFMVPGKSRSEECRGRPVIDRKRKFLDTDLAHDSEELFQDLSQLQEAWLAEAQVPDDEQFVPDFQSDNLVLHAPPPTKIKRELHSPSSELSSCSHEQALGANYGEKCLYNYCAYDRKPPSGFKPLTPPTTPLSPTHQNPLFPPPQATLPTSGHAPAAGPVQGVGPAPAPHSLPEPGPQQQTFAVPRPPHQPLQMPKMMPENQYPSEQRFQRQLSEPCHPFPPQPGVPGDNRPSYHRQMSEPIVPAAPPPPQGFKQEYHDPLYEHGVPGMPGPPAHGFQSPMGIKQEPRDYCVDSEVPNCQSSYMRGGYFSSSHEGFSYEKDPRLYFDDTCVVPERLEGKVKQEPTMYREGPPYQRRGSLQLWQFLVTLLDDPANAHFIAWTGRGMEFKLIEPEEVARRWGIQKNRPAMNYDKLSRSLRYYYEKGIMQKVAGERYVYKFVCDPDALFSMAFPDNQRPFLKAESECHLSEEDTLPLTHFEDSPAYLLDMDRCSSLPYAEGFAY
Chain of SPIB (Q01892 whole entry): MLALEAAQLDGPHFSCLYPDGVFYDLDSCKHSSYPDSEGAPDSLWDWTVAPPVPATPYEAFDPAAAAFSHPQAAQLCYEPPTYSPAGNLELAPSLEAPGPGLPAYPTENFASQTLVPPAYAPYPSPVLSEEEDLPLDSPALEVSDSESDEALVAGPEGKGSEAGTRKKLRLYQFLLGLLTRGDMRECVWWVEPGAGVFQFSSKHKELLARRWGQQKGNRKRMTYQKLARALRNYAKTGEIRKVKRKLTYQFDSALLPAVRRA
Chain of ETV1 (P50549 whole entry): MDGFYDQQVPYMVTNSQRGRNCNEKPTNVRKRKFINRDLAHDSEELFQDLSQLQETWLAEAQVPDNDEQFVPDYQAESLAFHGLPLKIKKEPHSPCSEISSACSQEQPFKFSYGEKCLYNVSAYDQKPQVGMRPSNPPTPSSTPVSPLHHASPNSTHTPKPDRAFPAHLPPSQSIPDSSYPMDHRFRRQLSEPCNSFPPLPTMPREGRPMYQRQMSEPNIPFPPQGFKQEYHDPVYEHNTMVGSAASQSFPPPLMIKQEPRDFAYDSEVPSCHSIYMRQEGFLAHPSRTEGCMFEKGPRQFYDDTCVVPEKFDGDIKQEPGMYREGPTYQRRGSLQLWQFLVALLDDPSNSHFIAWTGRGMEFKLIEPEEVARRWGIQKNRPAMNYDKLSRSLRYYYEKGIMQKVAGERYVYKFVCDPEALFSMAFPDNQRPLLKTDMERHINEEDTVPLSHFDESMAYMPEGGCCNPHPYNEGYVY
Chain of ELF4 (Q99607 whole entry): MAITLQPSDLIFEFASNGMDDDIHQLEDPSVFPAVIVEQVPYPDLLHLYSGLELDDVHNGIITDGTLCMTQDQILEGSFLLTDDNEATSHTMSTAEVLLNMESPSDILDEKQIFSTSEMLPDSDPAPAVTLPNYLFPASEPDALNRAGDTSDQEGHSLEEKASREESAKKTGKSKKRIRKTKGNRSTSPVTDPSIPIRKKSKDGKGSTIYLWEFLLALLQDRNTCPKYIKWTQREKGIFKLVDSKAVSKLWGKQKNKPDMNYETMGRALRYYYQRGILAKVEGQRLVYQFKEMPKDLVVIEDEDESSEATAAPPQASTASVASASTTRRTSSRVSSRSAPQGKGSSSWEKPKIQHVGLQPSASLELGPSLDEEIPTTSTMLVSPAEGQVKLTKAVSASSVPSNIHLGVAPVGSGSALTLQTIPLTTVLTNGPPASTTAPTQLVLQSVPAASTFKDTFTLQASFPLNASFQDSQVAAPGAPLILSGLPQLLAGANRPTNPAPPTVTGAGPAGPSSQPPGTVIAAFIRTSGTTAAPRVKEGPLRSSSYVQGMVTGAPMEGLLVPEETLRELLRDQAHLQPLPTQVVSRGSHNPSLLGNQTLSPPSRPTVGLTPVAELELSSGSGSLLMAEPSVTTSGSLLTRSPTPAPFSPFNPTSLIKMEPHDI
Chain of ETV6 (P41212 whole entry): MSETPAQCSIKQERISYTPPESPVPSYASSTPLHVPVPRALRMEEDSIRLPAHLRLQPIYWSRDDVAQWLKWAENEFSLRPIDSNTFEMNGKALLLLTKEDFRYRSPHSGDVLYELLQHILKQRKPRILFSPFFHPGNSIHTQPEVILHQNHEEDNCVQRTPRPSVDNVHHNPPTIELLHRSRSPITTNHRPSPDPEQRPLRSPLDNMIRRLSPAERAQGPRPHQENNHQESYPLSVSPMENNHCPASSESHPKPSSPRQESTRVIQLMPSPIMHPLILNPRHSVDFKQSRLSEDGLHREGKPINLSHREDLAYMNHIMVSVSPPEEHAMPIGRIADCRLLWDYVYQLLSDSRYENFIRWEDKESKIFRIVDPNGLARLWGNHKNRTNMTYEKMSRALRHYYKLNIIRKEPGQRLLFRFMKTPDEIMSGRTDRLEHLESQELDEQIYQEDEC

Turning to GTAGCT, the binding signal in [1] is 1.08 fold enrichment (6-mer frequency, TF over GST control); in assay [2] it was 1.12 fold enrichment (6-mer frequency, TF over GST control); in assay [3], 1.05 fold enrichment (6-mer frequency, TF over GST control); in [4], 1.06 fold enrichment (6-mer frequency, TF over GST control); in assay [5] it was 1.12 fold enrichment (6-mer frequency, TF over GST control); in [6], 1.18 fold enrichment (6-mer frequency, TF over GST control). Besides, the binding signal is 1.14 fold enrichment (6-mer frequency, TF over GST control) in assay [7]; 1.1 fold enrichment (6-mer frequency, TF over GST control) in assay [8]; 1.17 fold enrichment (6-mer frequency, TF over GST control) in assay [9]; 1.18 fold enrichment (6-mer frequency, TF over GST control) in assay [10]; 1.13 fold enrichment (6-mer frequency, TF over GST control) in [11]; 1.1 fold enrichment (6-mer frequency, TF over GST control) in assay [12]. Besides, the binding signal in assay [13] is 1.08 fold enrichment (6-mer frequency, TF over GST control); in assay [14], 1.13 fold enrichment (6-mer frequency, TF over GST control); in [15], 1.12 fold enrichment (6-mer frequency, TF over GST control); in assay [16], 1.09 fold enrichment (6-mer frequency, TF over GST control); in assay [17] it was 1.06 fold enrichment (6-mer frequency, TF over GST control).
